Measured values as given in PubChem BioAssay (NCATS).
Records with an inconclusive call do not appear. Active and inactive are the calls of the source. Calls come from the whole dose curve; as a rule, active = well fitted curve in the direction sought with a large enough effect; inconclusive = small, poorly fitted or top-dose-only effect, or another doubt; inactive = no such curve, though single readings can be large; an effect the other way counts as inactive or inconclusive.

Biological target: Phospholipid hydroperoxide glutathione peroxidase GPX4 (Homo sapiens) (UniProt P36969)
Sequence (P36969 whole entry, looked up): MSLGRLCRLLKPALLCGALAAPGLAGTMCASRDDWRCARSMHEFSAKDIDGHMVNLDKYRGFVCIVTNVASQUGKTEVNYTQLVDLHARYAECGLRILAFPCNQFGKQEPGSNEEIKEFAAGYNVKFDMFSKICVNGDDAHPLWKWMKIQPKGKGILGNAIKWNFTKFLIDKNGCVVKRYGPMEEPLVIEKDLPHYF
Assay: Primary qHTS Assay for Inhibitors of Recombinant Selenoprotein Glutathione Peroxidase 4 (GPX4) (AID 1845192); note: nearly all actives have a fitted effect of over 65% in size; for activity change, negative = inhibition: % is set by controls: 0 for no effect and ±100 for the full control effect
Conditions: recombinant GPX4, GR-coupled NADPH fluorescence, 15 min; series mostly up to 50 µM; activity change, negative = inhibition: at the top concentration
In short: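 NADPH consumption, followed by fluorescence at 340/450 nm between 0 and 15 min, reports GPX4 activity via coupled glutathione reductase (100 nM). Enzyme 200 nM was pre-exposed to compound 30 min; 0.5 mM cumene hydroperoxide and 1 mM GSH served as substrates.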
With `CN1C(=O)CCS(=O)(=O)C1c1ccc(Cl)cc1` (stereo not drawn) the Potency was “inactive”. In the case of `O=[N+]([O-])O[C@H]1CO[C@H]2[C@@H]1OC[C@H]2O[N+](=O)[O-]`, the “activity change, negative = inhibition” value is reported as -2.38% (inactive). For `COP(=S)(OC)Oc1ccc(SC)c(C)c1`, the “activity change, negative = inhibition” value was 4.81% (inactive). In the case of `NC(=O)c1cc([N+](=O)[O-])cc([N+](=O)[O-])c1`, the “activity change, negative = inhibition” value is reported as -19% (inactive). For `C[C@]12Cc3cn[nH]c3C[C@@H]1CC[C@@H]1[C@@H]2CC[C@@]2(C)[C@H]1CC[C@]2(C)O`, the “activity change, negative = inhibition” value was -21.7% (inactive). For `O=c1[nH]oc2c1CCNC2`, the “activity change, negative = inhibition” value was -3.82% (inactive). With `COP(=S)(OC)Oc1cc(Cl)c(Cl)cc1Cl` the “outcome” value was “inactive”. For `CN1C(=O)NC(=O)C(C)(C2=CCCCC2)C1=O` (stereo not drawn), the “activity change, negative = inhibition” value was -11.2% (inactive). With `CCCCCN(C)CCC(O)(P(=O)(O)O)P(=O)(O)O` the Potency was “inactive”. In the case of `CC(C)N(CCC(C(N)=O)(c1ccccc1)c1ccccn1)C(C)C` (stereo not drawn), the Potency is reported as “inactive”. With `CC(C)c1cccc(C(C)C)c1O` the Potency was “inactive”. In the case of `COc1c2c(cc3c1OCO3)CCN(C)C2`, the “activity change, negative = inhibition” value is reported as -22% (inactive). In the case of `Cc1ncsc1CCCl`, the Potency is reported as “inactive”. For `CCC1(c2ccc(N)cc2)CCC(=O)NC1=O` (stereo not drawn), the Potency was “inactive”. In the case of `COc1cccc(C(=O)CCN[C@@H](C)[C@H](O)c2ccccc2)c1`, the “activity change, negative = inhibition” value is reported as -13.2% (inactive). For `O=c1c(C2CC(c3ccc(-c4ccc(Br)cc4)cc3)Cc3ccccc32)c(O)sc2ccccc12` (stereo not drawn), the “outcome” value was “inactive”. In the case of `O=P1(N(CCCl)CCCl)NCCCO1` (stereo not drawn), the Potency is reported as “inactive”. In the case of `CCOP(=S)(OCC)Oc1ccc2c(C)c(Cl)c(=O)oc2c1`, the “activity change, negative = inhibition” value is reported as -14.3% (inactive). With `NCCc1ccc(O)cc1` the “activity change, negative = inhibition” value was -15.9% (inactive). With `COc1ccc2c(c1OC)C(=O)O[C@H]2[C@@H]1c2cc3c(cc2CCN1C)OCO3` the Potency was “inactive”. In the case of `CC(C)(C)NCC(O)c1ccccc1Cl` (stereo not drawn), the Potency is reported as “inactive”. In the case of `Nc1ccccc1`, the “outcome” value is reported as “inactive”. For `CC(NC(C)(C)C)C(=O)c1cccc(Cl)c1` (stereo not drawn), the Potency was “inactive”. With `C[C@]12CC[C@@H]3c4ccc(OC(=O)N(CCCl)CCCl)cc4CC[C@H]3[C@@H]1CC[C@@H]2O` the “outcome” value was “inactive”. With `C[C@@H]1CC2=CC(=O)CC[C@@H]2[C@H]2CC[C@@]3(C)[C@@H](CC[C@]3(C)O)[C@@H]21` the “outcome” value was “inactive”. In the case of `CC(C)NC(C)C`, the “activity change, negative = inhibition” value is reported as -0.296% (inactive). For `O=C(CCCN1CCC2(CC1)C(=O)NCN2c1ccccc1)c1ccc(F)cc1`, the Potency was “inactive”.

System: not listed separately
Assay: Quantitative High-Throughput drug screen in 47 multiple myeloma cell lines against the NCATS MIPE library collection: FR4_PLB cell viability assay (AID 1918924; note: nearly all actives have a fitted effect of over 35% in size)
Conditions: FR4_PLB myeloma cells viability, CellTiter-Glo ATP, 48 h; series mostly up to 45.8 µM; viability (% of DMSO control): at the top concentration
From the text: (§1) PI: Beverly A. Mock Ph.D.
(§2) Laboratory of Cancer Biology and Genetics,
(§3) Center for Cancer Research, National Cancer Institute,
(§4) National Institute of Health, Bethesda, Maryland
(§5) Drug resistance and disease progression are common in multiple myeloma (MM) patients, underscoring the need for new therapeutic combinations. […] We hypothesized that effective combinations would reduce MYC expression and enhance p16 activity. […] These preclinical data identify potentially useful drug combinations for evaluation in drug-resistant MM and reveal potential mechanisms of combined drug sensitivity.
(§6) Described herein is the primary MIPE qHTS used to cherrypick compounds. Validated compounds were then further tested for potential synergistic activiy.
(§7) [1] Peat TJ, Gaikwad SM, Dubois W, Gyabaah-Kessie N, Zhang S, Gorjifard S, Phyo Z, Andres M, Hughitt VK, Simpson RM, Miller MA, Girvin AT, Taylor A, Williams D, D'Antonio N, Zhang Y, Rajagopalan A, Flietner E, Wilson K, Zhang X, Shinn P, Klumpp-Thomas C, McKnight C, Itkin Z, Chen L, Kazandijian D, Zhang J, Michalowski AM, Simmons JK, Keats J, Thomas CJ, Mock BA. Drug combinations identified by high-throughput screening promote cell cycle transition and upregulate Smad pathways in myeloma. Cancer Lett. 2023 Aug 1;568:216284. doi: 10.1016/j.canlet.2023.216284. Epub 2023 Jun 24. PMID: 37356470; PMCID: PMC10408729.
(§8) SEQUENCE No. (e.g., 1, 2, 3, etc.); […] (e.g., Cells, Incubation, Reagent, etc.); VALUE and DESCRIPTION.
(§9) 1; Cells; 5 uL; white, solid bottom 1536-well Greiner assay plate.
(§10) 2; Compounds; 23 nL; Kalypsis pin tool (Wako USA) equipped with a 1536-well pin head to transfer to the assay plates.
(§11) 3; Incubation; 48 hours; 37C incubation.
(§12) 4; Reagent;5uL; CellTiter Glo (Promega).
(§13) 5; Detector; 425V; Luminescence; Viewlux PerkinElmer.
(§14) NOTES (numbers refer to Sequence numbers above)
(§15) 1. The cell-based screening methods employed in this study were like those previously published. Briefly, the corresponding myeloma cell lines were screened in 1,536-well plates with 500 cells, 5-uL per well for inhibition of cell viability (assessed by measuring ATP levels with CellTiterGlo).
(§16) 2. NCATS MIPE 4.0 library of approved and investigational drugs were added using the Kalypsis pin tool. Wells treated with DMSO only for 100% viability and media only wells for 0% viability were used as controls.
(§17) 3. The assay plates were covered and incubated for 48 hours in a 37C, 5% CO2 incubator with controlled humidity.
(§18) 4. After 48 hours, CellTilter-GloTM luminescent substrate mix (Promega) reagent was added to the assay plate and plates we incubated for 5 min at room temperature.
(§19) 5. Signal was measured as median relative luminescence units on a ViewLux (PerkinElmer) multiplate reader.
(§20) [1] Heske CM, Davis MI, Baumgart JT, Wilson K, Gormally MV, Chen L, Zhang X, Ceribelli M, Duveau DY, Guha R, Ferrer M, Arnaldez FI, Ji J, Tran HL, Zhang Y, Mendoza A, Helman LJ, Thomas CJ. Matrix Screen Identifies Synergistic Combination of PARP Inhibitors and Nicotinamide Phosphoribosyltransferase (NAMPT) Inhibitors in Ewing Sarcoma. Clin Cancer Res. 2017 Dec 1;23(23):7301-7311. doi: 10.1158/1078-0432.CCR-17-1121. Epub 2017 Sep 12. PMID: 28899971; PMCID: PMC6636827.
In the case of `CC(C)c1cccc(C(C)C)c1O`, the “viability (% of DMSO control)” value is reported as 127% (inactive). With `CCC1(c2ccc(N)cc2)CCC(=O)NC1=O` (stereo not drawn) the “viability (% of DMSO control)” value was 109% (inactive). With `O=P1(N(CCCl)CCCl)NCCCO1` (stereo not drawn) the “viability (% of DMSO control)” value was 146% (inactive). With `CC(NC(C)(C)C)C(=O)c1cccc(Cl)c1` (stereo not drawn) the “viability (% of DMSO control)” value was 101% (inactive).

System: not listed separately
Assay: Quantitative High-Throughput drug screen in 47 multiple myeloma cell lines against the NCATS MIPE library collection: Delta47_JCRB cell viability assay (AID 1918925; note: nearly all actives have a fitted effect of over 45% in size; note: potency is the fitted concentration of half-maximal effect)
Conditions: Delta47 myeloma viability, CellTiter-Glo ATP, 48 h; series mostly up to 45.8 µM; viability (% of DMSO): at the top concentration
From the text: as §1, §2, §3, §4, §5, §6, §7, §8, §9, §10, §11, §12, §13, §14, §15, §16, §17, §18, §19, §20
For `CC(C)c1cccc(C(C)C)c1O`, the “viability (% of DMSO)” value was 152% (inactive). With `CCC1(c2ccc(N)cc2)CCC(=O)NC1=O` (stereo not drawn) the “viability (% of DMSO)” value was 96.9% (inactive). In the case of `O=P1(N(CCCl)CCCl)NCCCO1` (stereo not drawn), the Potency is reported as 14.8 µM (active).

System: not listed separately
Assay: Quantitative High-Throughput drug screen in 47 multiple myeloma cell lines against the NCATS MIPE library collection: AMO1_DSMZ cell viability assay (AID 1918927; note: nearly all actives have a fitted effect of over 30% in size)
Conditions: AMO1 myeloma cells viability, CellTiter-Glo ATP luminescence, 48 h; series mostly up to 45.8 µM; viability, % of DMSO: at the top concentration
In short: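 CellTiter-Glo ATP luminescence gave viability after 48 h compound treatment at 37C of 500 multiple myeloma cells per well. Normalisation used DMSO-only wells as 100% and media-only wells as 0% viability; primary qHTS of approved and investigational drugs.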
In the case of `CN1C(=O)CCS(=O)(=O)C1c1ccc(Cl)cc1` (stereo not drawn), the “viability, % of DMSO” value is reported as 109% (inactive). For `CC(C)c1cccc(C(C)C)c1O`, the “viability, % of DMSO” value was 139% (inactive). For `CCC1(c2ccc(N)cc2)CCC(=O)NC1=O` (stereo not drawn), the “viability, % of DMSO” value was 105% (inactive). With `CC(NC(C)(C)C)C(=O)c1cccc(Cl)c1` (stereo not drawn) the “viability, % of DMSO” value was 127% (inactive).
